Screening results: PubChem BioAssay, National Center for Advancing Translational Sciences (NCATS)
DT40 TDP1 no CPT: qHTS for Inhibitors of human tyrosyl-DNA phosphodiesterase 1 (TDP1): qHTS in cells in absence of CPT | actives 15% (n = 420,000) | Potency, µM (series often up to 46.2 µM), inactives show top-dose activity change, negative = growth inhibition, most hits filed as inhibitors | AID 686978, 2013 | DT40 Tdp1-/- hTDP1 cells, no CPT, ATP luminescence, 48 h; further: nearly all actives have a fitted effect of over 55% in size
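DT40 Tdp1-/-;hTDP1 cells, no CPT (DMSO vehicle only), 400 cells/well; compounds pin-transferred; ≥48 hr, 37 °C; CellTiter-Glo 30 min RT dark, luminescence read.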
TDP1 inh: qHTS Assay for Inhibitors of Tyrosyl-DNA Phosphodiesterase (TDP1); Tyrosyl-DNA phosphodiesterase 1 (Homo sapiens), Q9NUW8; recombinant TDP1, AlphaScreen DNA substrate cleavage; actives 0.28% (n = 350,000); Potency, µM (highest dose often 130 µM), for the others: at the top dose activity change, negative = inhibition, most hits filed as inhibitors; further: nearly all actives have a fitted effect of over 40% in size
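E. coli-derived human Tdp1, 1 nM final. Cpd preinc 15 min RT; substrate 15 nM final, 5 min RT; AS bead mix 10 ug/ml final, 10 min RT. Signal loss = tyrosine-FITC cleavage. No-enzyme wells = max signal.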
PLK1 PBD inh: qHTS for Inhibitors of PLK1-PDB (polo-like kinase 1 - polo-box domain): Primary Screen. Serine/threonine-protein kinase PLK1 (Homo sapiens), P53350. Plk1 PBD binding of FITC phosphopeptide, fluorescence polarization. Potency, µM, inactives show max response, negative = inhibition, hits mostly inhibitors. actives 2.8% (n = 360,000); further: series mostly up to about 57 µM; nearly all actives have a fitted effect of over 65% in size
VDR inh: Inhibitors of the vitamin D receptor (VDR): qHTS. AID 504847, 2011. Vitamin D3 receptor (Homo sapiens), P11473. Potency, µM, for the others: max response, negative = inhibition, usual class: inhibitors. actives 0.93% (n = 400,000). VDR-SRC2-3 peptide fluorescence polarization, 2 h
Target sequence (P11473 whole entry, looked up): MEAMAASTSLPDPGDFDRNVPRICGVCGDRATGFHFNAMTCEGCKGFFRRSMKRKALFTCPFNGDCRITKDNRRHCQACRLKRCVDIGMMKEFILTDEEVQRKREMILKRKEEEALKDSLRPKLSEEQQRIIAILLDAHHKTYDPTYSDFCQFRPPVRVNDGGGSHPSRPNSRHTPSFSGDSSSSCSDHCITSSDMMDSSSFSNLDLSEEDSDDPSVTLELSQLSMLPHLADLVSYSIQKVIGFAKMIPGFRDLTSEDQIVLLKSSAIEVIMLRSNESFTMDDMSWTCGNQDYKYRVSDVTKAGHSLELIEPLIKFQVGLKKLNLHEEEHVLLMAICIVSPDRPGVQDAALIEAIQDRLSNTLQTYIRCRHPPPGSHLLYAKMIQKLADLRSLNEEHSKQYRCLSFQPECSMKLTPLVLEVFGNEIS
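Fluorescence polarization assay measuring small-molecule disruption of VDR binding to the coregulator peptide SRC2-3. Compounds were pin-transferred (23 nl) into the reagent mix and incubated 2 h at room temperature before reading.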
DT40 TDP1 CPT: qHTS for Inhibitors of human tyrosyl-DNA phosphodiesterase 1 (TDP1): qHTS in cells in presence of CPT | chicken DT40 Tdp1-/-;hTDP1 cells + 20 nM CPT, ATP luminescence, 48 h | Potency, µM (highest dose often 46.2 µM), for inactives: at the highest dose activity change, negative = growth inhibition, most hits filed as inhibitors | actives 12% (n = 420,000); further: nearly all actives have a fitted effect of over 55% in size
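Chicken DT40 Tdp1-/- cells stably complemented with human TDP1 were seeded at 400 cells/well in medium containing 20 nM camptothecin, exposed to pin-transferred compounds, and grown at 37 °C for at least 48 hr. Viability was read as ATP luminescence.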
GCN5L2 inh: qHTS Assay for Inhibitors of GCN5L2; AID 504327, 2011; actives 0.21% (n = 390,000); GCN5L2 HAT assay, ThioGlo1 CoA-SH fluorescence; Potency, µM (series often up to 58.9 µM), inactives show at the top dose activity change, negative = inhibition, actives largely listed as inhibitors; Histone acetyltransferase KAT2A (Homo sapiens), Q92830
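Titration-based screen in which CoA formation is detected via maleimide probe ThioGlo1 (50uM) turning fluorescent on thiol reaction; substrates H3(1-25) 75uM and acetyl-CoA 70uM, GCN5L2 20nM, 20 min incubation at room temperature.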
* marks the source's active call; other numbers are inactive results; ? = inconclusive; nt = not tested or not shown; [ ] = dose if it differs, or a comment. A selection: hits, their analogues and other compounds. The true share with any hit is near 18%. The call rests on the fitted dose curve; in most records, active means well fitted curve in the direction sought with a large enough effect; inconclusive means small, poorly fitted or top-dose-only effect, or another doubt; inactive means no such curve, though single readings can be large; an effect the other way counts as inactive or inconclusive. On the % scale 0 is the no-effect control and ±100 the full control effect; potency means the concentration at half of the fitted maximal effect.

SMILES | DT40 TDP1 no CPT | TDP1 inh | PLK1 PBD inh | VDR inh | DT40 TDP1 CPT | GCN5L2 inh
Cc1ccc(NC(=O)CSc2nc3c(oc4ccccc43)c(=O)n2Cc2ccco2)cc1F | -29% | 6% | nt | 2% | -12% | -5%
CN(C)c1nc(C#N)nc(N2CCOCC2)n1 | ? | 1% | -5% | -3% | ? | -13%
CCC(=O)NC(=S)Nc1ccccc1OC | ? | 4% | 24µM* | -16% | ? | -26%
CC1(C)CC(=O)C=C(c2ccc(COC(=O)C3CC3)cc2)C1=O | ? | nt | -4% | nt | -9% | nt
COc1ccc(N2CCN(C(=O)/C=C/[C@H]3O[C@@H](n4ccc(=O)[nH]c4=O)[C@H](O)[C@@H]3O)CC2)cc1 | 0% | nt | -1% | nt | -7% | nt
CCc1cc(=O)n2c([nH]c3ccccc32)c1C#N | ? | 9% | -1% | 4% | ? | -2%
CCOc1ccc(C(=O)Nc2cccc(NC(=O)c3ccc(Cl)cc3Cl)c2)cc1 | 21µM* | 0%[12.3 µM] | nt | 18% | ? | 3%
Cc1cc(C)c(C(=O)COc2cccnc2[N+](=O)[O-])cc1C | 5.8µM* | -3% | ? | ? | 4.1µM* | -14%
O=S(=O)(Nc1ccc(Cc2ccncc2)cc1)c1ccc(Cl)c(Cl)c1 | ? | 4% | -7% | 6% | ? | -26%
CC(C)Oc1ccccc1NC(=O)CSc1nc2ccccc2c(=O)n1C | ? | nt | -1% | -5% | 21µM* | 0%
CCOc1ccccc1C1CC(=O)NC2=C1C(=O)CC(C)(C)C2 (stereo unspecified) | ? | 2% | 27µM* | -2% | -23% | -5%
COc1ccc(/C=N/Nc2nc(Nc3ccccc3)nc(N3CCCCC3)n2)cc1OC | 21µM* | 9% | -9% | 0% | ? | -20%
Cc1nn(C)c2ncc(C(N)=O)c(Oc3ccc(Cl)cc3)c12 | ? | 6% | -11% | -9% | -22% | -1%
COc1ccc(Oc2ccc(NC(=O)c3ccccc3C)cc2)cc1 | 21µM* | -2% | -19% | 6% | ? | -2%
Cc1ccc(S(=O)(=O)NC(CC(C)C)C(=O)N2CCOCCOCCOCC2)cc1 (stereo unspecified) | 3% | nt | -3% | 18% | 6% | -14%
Cc1sc2ncnc(NCC(C)(C)N3CCOCC3)c2c1C | 1.5µM* | 6% | -5% | 4% | 2.1µM* | -4%
CN(C)C(CNC(=O)C1CCN(S(=O)(=O)c2ccccc2C(F)(F)F)CC1)Cc1ccccc1 (stereo unspecified) | ? | 9% | -6% | -3% | ? | -8%
Cc1cc(C)cc(OCCCn2ccnc2)c1 | -9% | 3% | -10% | -18% | -11% | -10%
O=C(NC(=S)Nc1ccc(N2CCCCC2)c(Cl)c1)c1cccs1 | 5.8µM* | nt | -3% | -7% | 7.3µM* | nt
CCOc1ccccc1NC(=O)NCCn1c(=O)oc2ccc(C)cc21 | ? | 5% | nt | -1% | -27% | -9%
COc1ccc(OC)c(CNS(=O)(=O)c2ccc3c(c2)oc(=O)n3C)c1 | ? | 0% | nt | -5% | ? | -1%
Cc1ccccc1Cc1c(C)nc2nc(SCC(=O)N(C)c3ccccc3)nn2c1C | ? | 8% | nt | 8% | 23µM* | -27%
COc1c(O)cc2oc3cc(O)c(CC=C(C)C)c(O)c3c(=O)c2c1CC=C(C)C | 12µM* | 18%[56.1 µM] | nt | nt | 19µM* | nt
CCOC(=O)C1=CCN(S(=O)(=O)c2ccc(C)cc2)C1c1cccc2ccccc12 (stereo unspecified) | ? | nt | 8% | nt | ? | nt
O=C(NC(=S)N1CCOCC1)c1cc2ccccc2o1 | 12µM* | 5% | -6% | 15% | 6.5µM* | 9%
